From PubChem
TRHR ag: TRH receptor (human) agonism. activation, % at 2 µM. TRHR cells, calcium flux fluo-8, FDSS agonist mode. 360,000 compounds, 0.18% hits
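TRHR-expressing cells loaded with fluo-8 calcium dye; 23 nL library compound pin-transferred, kinetic FDSS fluorescence (Ex 480/Em 530) recorded about 180 s for agonist-induced calcium release, before a 10 nM TRH EC20 addition for potentiator mode.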
D1 antagonist: human D1 dopamine receptor antagonism; HEK293 TREx D1 cells, calcium flux, dopamine EC80; active compounds read low; activity change, negative = inhibition, % at 10 µM; 360,000 compounds, 3.2% hits; AID 504652; in the data active = activity change below about -30%
Target sequence (P21728 whole entry, looked up): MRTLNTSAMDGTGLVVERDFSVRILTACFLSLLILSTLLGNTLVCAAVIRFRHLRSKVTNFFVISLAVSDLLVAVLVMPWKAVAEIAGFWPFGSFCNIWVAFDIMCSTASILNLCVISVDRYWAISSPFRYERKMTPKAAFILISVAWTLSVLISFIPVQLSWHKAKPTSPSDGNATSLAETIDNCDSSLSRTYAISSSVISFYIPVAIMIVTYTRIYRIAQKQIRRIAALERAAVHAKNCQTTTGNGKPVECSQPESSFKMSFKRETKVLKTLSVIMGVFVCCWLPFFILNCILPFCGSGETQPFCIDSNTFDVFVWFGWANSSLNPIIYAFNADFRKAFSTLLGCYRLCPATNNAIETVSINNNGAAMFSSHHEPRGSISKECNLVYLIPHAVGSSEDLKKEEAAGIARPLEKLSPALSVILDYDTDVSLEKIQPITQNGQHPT
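Allosteric or orthosteric antagonism assessed as attenuation of the calcium response to EC80 dopamine, added 180 s after compound, in induced HEK293 Trex D1 cells loaded with no-wash calcium dye.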
TRHR PAM: allosterically enhances the human TRH receptor | AID 493056 | P34981 | 360,000 compounds, 0.66% hits | enhancement, % at 2 µM | TRHR cells, fluo-8 calcium fluorescence, EC20 TRH enhancement; in the data active = enhancement above about 30%
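Enhancer read-out: after compound pinning and an initial kinetic agonist-mode read, an EC20 of TRH (10 nM final) was injected and fluo-8 calcium signal (Ex 480/Em 530) followed at 1 s/cycle for 100 cycles in TRHR-expressing cells.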
D1 potentiator: human D1 dopamine receptor positive modulation; potentiation, % at 10 µM; P21728; 360,000 compounds, 0.036% hits; HEK293 TREx D1 cells, calcium flux, dopamine EC20 potentiation; AID 504651; in the data active = potentiation above about 30%
D1 agonist: human D1 receptor agonism; P21728; 360,000 compounds, 1% hits; HEK293 T-REx D1 cells, calcium flux, agonist mode; activation, % at 2 µM; AID 504660
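Agonism was scored from calcium flux recorded over 180 s (1 read/s) after pintool compound addition, following a 10-cycle baseline. Cells were inducible force-coupled HEK293 TREx D1, plated overnight at 30 C and loaded with no-wash calcium dye.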
A number is an active result; ! = not active in a repeat. Hits are enriched below; roughly 4.6% of the tested compounds scored in any of these assays. Cut-off read from the data, not from the text of the source, unless noted: active = activation above about 30%; inactive = the rest.

How did N#Cc1nc(COc2ccc(F)cc2)oc1N1CCN(Cc2ccccc2)CC1 do in these assays?
TRHR ag: inactive; D1 antagonist: inactive; TRHR PAM: inactive; D1 potentiator: inactive; D1 agonist: inactive

What do the screens show for `CCOC(=O)/C(C#N)=C\c1ccc(O)c(OC)c1`?
TRHR ag: inactive; D1 antagonist: inactive; TRHR PAM: inactive; D1 potentiator: inactive; D1 agonist: inactive

Results for CCOC(=O)C1(CCOc2ccccc2)CCN(Cc2ccc(O)c(Cl)c2)CC1 ?
TRHR ag: inactive; D1 antagonist: -39; TRHR PAM: inactive; D1 potentiator: inactive; D1 agonist: inactive

Results for Cc1cc(=O)[nH]c2nnc(SCc3c(F)cccc3Cl)n12 ?
TRHR ag: inactive; TRHR PAM: inactive; D1 potentiator: inactive; D1 agonist: inactive

What do the screens show for `CCOc1ccc(N(CC)S(=O)(=O)c2cc(Br)cc3c2N(C(C)=O)C(C)C3)cc1` (centres undefined)?
TRHR ag: inactive; D1 antagonist: inactive; TRHR PAM: inactive; D1 potentiator: inactive; D1 agonist: inactive

How did CC(CNC(=O)c1ccc(Cn2c(SCc3ccccc3)nc3cccnc32)cc1)c1ccccc1 (centres undefined) do in these assays?
TRHR ag: inactive; D1 antagonist: inactive; TRHR PAM: inactive; D1 potentiator: inactive; D1 agonist: inactive

Results for Cc1ccc(SCCNC(=O)/C=C/c2ccc([N+](=O)[O-])cc2)cc1 ?
TRHR ag: inactive; D1 antagonist: inactive; TRHR PAM: inactive; D1 potentiator: inactive; D1 agonist: inactive

What do the screens show for `CCOc1ccccc1OCCCOc1ccc(C)cc1Cl`?
TRHR ag: inactive; D1 antagonist: -85.9; TRHR PAM: inactive; D1 potentiator: inactive; D1 agonist: inactive

What do the screens show for `CCOC(=O)N1CCN(C(=O)CNS(=O)(=O)c2c(C)cc(C)cc2C)CC1`?
TRHR ag: inactive; D1 antagonist: inactive; TRHR PAM: 33; D1 potentiator: inactive; D1 agonist: inactive

How did COc1ccc(CNS(=O)(=O)c2ccc3c(c2)CC(C)N3C(=O)C2CC2)cc1 (centres undefined) do in these assays?
TRHR ag: inactive; D1 antagonist: inactive; TRHR PAM: inactive; D1 potentiator: inactive; D1 agonist: inactive

What do the screens show for `Fc1ccc(-c2cc(C(F)(F)F)nc(NCc3ccccc3)n2)cc1`?
TRHR ag: inactive; D1 antagonist: inactive; TRHR PAM: inactive; D1 potentiator: inactive; D1 agonist: 36.1

How did O=C(CSc1nccn1-c1ccc(F)cc1)Nc1ccc(OC(F)(F)F)cc1 do in these assays?
TRHR ag: inactive; D1 antagonist: -76; TRHR PAM: inactive; D1 potentiator: inactive; D1 agonist: inactive

What do the screens show for `Cc1ccc(N2C(=O)CSC2c2cccnc2)c(Cl)c1` (centres undefined)?
TRHR ag: inactive; D1 antagonist: -37.3; TRHR PAM: inactive; D1 potentiator: inactive; D1 agonist: inactive

What do the screens show for `CCN(CCNC(=O)C1CCN(S(=O)(=O)c2cccc3cccnc23)CC1)c1ccccc1`?
TRHR ag: inactive; D1 antagonist: inactive; TRHR PAM: 37; D1 potentiator: inactive; D1 agonist: inactive

Results for CC(OC(=O)CCCN=C1NS(=O)(=O)c2ccccc21)C(=O)c1ccccc1 (centres undefined) ?
TRHR ag: inactive; D1 antagonist: inactive; TRHR PAM: inactive; D1 potentiator: inactive; D1 agonist: 45

How did CC1CN(C)C(C)C/C1=N\Oc1ccc([N+](=O)[O-])cc1 (centres undefined) do in these assays?
TRHR ag: inactive; D1 antagonist: -31; TRHR PAM: inactive; D1 potentiator: inactive; D1 agonist: inactive

Results for Cc1ccc(C)c(C(=O)COC(=O)c2ccccc2N2C(=O)C3C4CCC(C4)C3C2=O)c1 (centres undefined) ?
TRHR ag: inactive; D1 antagonist: -42.2; TRHR PAM: inactive; D1 potentiator: inactive; D1 agonist: inactive

What do the screens show for `CCCSc1ncc(Cl)c(C(=O)Nc2ccc(S(=O)(=O)N3CCCCC3C)cc2)n1` (centres undefined)?
TRHR ag: inactive; D1 antagonist: inactive; TRHR PAM: inactive; D1 potentiator: inactive; D1 agonist: inactive

How did OCC1CCCN(c2nc(CN3CCCCC3)nc3scc(-c4ccccc4)c23)C1 (centres undefined) do in these assays?
TRHR ag: inactive; D1 antagonist: inactive; TRHR PAM: inactive; D1 potentiator: inactive; D1 agonist: inactive

How did CCCOc1ccc(OC(=O)c2ccc(Br)o2)cc1 do in these assays?
TRHR ag: inactive; D1 antagonist: -42.6; TRHR PAM: inactive; D1 potentiator: inactive; D1 agonist: 94.2

What do the screens show for `COc1ccc(Br)cc1CN1CCCC(C(=O)N2CCCCC2)C1` (centres undefined)?
TRHR ag: inactive; D1 antagonist: inactive; TRHR PAM: inactive; D1 potentiator: inactive; D1 agonist: inactive

What do the screens show for `Cc1oc(-c2cccc(Cl)c2)nc1CN1CCC(C(=O)NCc2ccco2)CC1`?
TRHR ag: inactive; D1 antagonist: inactive; TRHR PAM: inactive; D1 potentiator: inactive; D1 agonist: inactive

Results for CC(=O)c1cccc(NC(=S)NC(=O)c2ccccc2Cl)c1 ?
TRHR ag: inactive; D1 antagonist: -31; TRHR PAM: inactive; D1 potentiator: inactive; D1 agonist: inactive

Results for CCOc1ccc(NS(=O)(=O)c2ccc3c4c(cccc24)C(=O)N3)cc1 ?
TRHR ag: inactive; D1 antagonist: inactive; TRHR PAM: inactive; D1 potentiator: inactive; D1 agonist: inactive

How did CCCNC(=O)c1ccccc1NC(=O)c1nsc2ccccc12 do in these assays?
TRHR ag: inactive; D1 antagonist: inactive; TRHR PAM: inactive; D1 potentiator: inactive; D1 agonist: inactive

Results for Cc1cc(-n2c(SCC(=O)Nc3ccc(Br)cc3)nc3n[nH]c(C)c3c2=N)ccc1Cl ?
TRHR ag: inactive; D1 antagonist: inactive; TRHR PAM: inactive; D1 potentiator: inactive; D1 agonist: inactive

How did COc1cccc2c1-c1c(O)cccc1C2=O do in these assays?
TRHR ag: inactive; D1 antagonist: inactive; TRHR PAM: inactive; D1 potentiator: inactive; D1 agonist: inactive

How did Cc1ccc(NS(=O)(=O)c2ccc(C(=O)N3CCCCCC3)cc2)cc1 do in these assays?
TRHR ag: inactive; D1 antagonist: inactive; TRHR PAM: inactive; D1 potentiator: inactive; D1 agonist: 31.0

How did CCOC(=O)c1cc(S(=O)(=O)Nc2ccccc2)[nH]n1 do in these assays?
TRHR ag: inactive; D1 antagonist: inactive; TRHR PAM: inactive; D1 potentiator: inactive; D1 agonist: inactive

Results for C=Cc1ccc(Cn2c(=O)cc(C)c3c(C)nn(-c4ccccc4)c32)cc1 ?
TRHR ag: inactive; D1 antagonist: inactive; TRHR PAM: inactive; D1 potentiator: inactive; D1 agonist: inactive

Results for Cc1cccc(N2C(=O)c3cccc4c(N)ccc(c34)C2=O)c1 ?
TRHR ag: 132; D1 antagonist: inactive; TRHR PAM: inactive; D1 potentiator: inactive; D1 agonist: 576
